Out of some 13,000 compounds screened, about 3,200 (25%) showed an effect of 50% or more. This is one part of the list.
Tested on: P. falciparum stage V gametocytes
Parameters: BacTiter-Glo ATP luminescence viability of purified stage V gametocytes in 384-well plates, per cent inhibition versus DMSO
Settings: 48 h, 5 µM; inhibitor

In order of rising “% Inhibition” value:
1. Cc1c(Br)cc2[nH]c(-c3ccc(C(=O)NC4CCN(Cc5ccccc5)CC4)cc3)nc2c1C [TCMDC-140026]  -88.51%
2. O=[N+]([O-])c1cccc(S(=O)(=O)N2CCN(CC(O)COc3ccc(-c4ccccc4)cc3)CC2)c1 (stereo not shown) [TCMDC-125015]  -58.05%
3. CN(C)C(=S)N=Nc1c(O)[nH]c2ccc(OC(F)(F)F)cc12 [TCMDC-141099]  -50.91%
4. NC(=O)c1cccc(C(=O)Nc2cccc(-c3ccc(-c4nc5ccc(C(F)(F)F)cc5[nH]4)cc3)c2)c1 [TCMDC-132202]  -50.53%
5. O=[N+]([O-])c1ccccc1/C=N/Nc1ccnc2ccc(C(F)(F)F)cc12 [TCMDC-142044]  -33.57%
6. Cc1cccc2nc(-c3cccc(-c4ccc(C(=O)NCCc5ccc(O)c(=O)[nH]5)cc4)c3)[nH]c12 [TCMDC-132490]  -25.23%
7. CC(=O)Nc1cccc(Nc2nccc(-c3c(-c4cccc(NC(=O)c5c(F)cccc5F)c4)nn4ncccc34)n2)c1 [TCMDC-135548]  -25.11%
8. CC(Cc1ccc(NC(=O)c2ccc(CNCc3ccccc3)cc2)cc1)N(CCc1cccc(Cl)c1)C(=O)OC(C)(C)C (stereo not shown) [TCMDC-139859]  -24.54%
9. CS(=O)(=O)Cc1ccc(Nc2nccc(-c3c(-c4cccc(NC(=O)c5c(F)cccc5F)c4)nn4ccccc34)n2)cc1 [TCMDC-135669]  -24.51%
10. Oc1ccc(Cl)cc1CN1CCC2(CCCN(CC3CCC3)C2)C1 (stereo not shown) [TCMDC-124637]  -23.05%
11. Cn1nc(-c2ccc(CN[C@@H]3CCc4ccc(O)cc43)cc2)c2cnc(NC3CCCC3)nc21 [TCMDC-135029]  -22.32%
12. NC(Cc1cccc(I)c1)C(=O)NCC1CCCO1 (stereo not shown) [TCMDC-141273]  -21.09%
13. O=C(c1ccc(-c2cccc(-c3nc4cc(C(F)(F)F)ccc4[nH]3)c2)cc1)N1CCCCC1CN1CCC(O)C1 (stereo not shown) [TCMDC-132348]  -20.7%
14. CS(=O)(=O)NCCCNCc1cccc(-c2ccc(-c3nc4ccc(C(F)(F)F)cc4[nH]3)cc2)c1 [TCMDC-133079]  -16.43%
15. COCCOc1ccc(Nc2nccc(-c3c(-c4cccc(NC(=O)c5c(F)cccc5F)c4)nn4ccccc34)n2)cc1Cl [TCMDC-135955]  -12.66%
16. CCN(CC(C)O)C(=O)c1ccc(-c2ccc(-c3nc4cccc(C)c4[nH]3)cc2)cc1 (stereo not shown) [TCMDC-132503]  -12.34%
17. CCCCN(CCCC)CCNC(=O)c1cc(OC(F)(F)F)ccc1O [TCMDC-141130]  -10.84%
18. COc1cc(Cc2cnc(N)nc2N)cc(OC(C)C)c1OC [TCMDC-137645]  -10.21%
19. O=C(Nc1ccc(OC2CCN(Cc3ccsc3)CC2)c(Cl)c1)c1ccc(F)cc1 [TCMDC-134272]  -4.957%
20. O=C(Nc1cccc(-c2nn3ncccc3c2-c2ccnc(Nc3ccccc3)n2)c1)c1c(F)cccc1F [TCMDC-134631]  -2.939%
21. O=C(Nc1cccc(-c2nn3ncccc3c2-c2ccnc(Nc3cccnc3)n2)c1)c1c(F)cccc1F [TCMDC-135635]  0.1379%
22. O=C(c1cccc(-c2cccc(-c3nc4cc(F)ccc4[nH]3)c2)c1)N1CCCCC1CN1CCC(O)C1 (stereo not shown) [TCMDC-132350]  0.1683%
23. COc1ccc(C2SCC(=O)N2CCc2ccc(OC)c(OC)c2)cc1 (stereo not shown) [TCMDC-125738]  0.3725%
24. O=C(Nc1ccc2c(c1)CCC2)c1ccc(N2CCN(c3ccncc3)CC2)cn1 [TCMDC-135155]  0.5792%
25. COc1ccc(S(=O)(=O)N(CC(=O)NN=C(C)c2cccs2)c2cc(C)cc(C)c2)cc1OC [TCMDC-125737]  0.7472%
26. Cc1nc(N)nc(N)c1-c1ccc(Br)c([N+](=O)[O-])c1 [TCMDC-138071]  1.652%
27. CC(C)OCCCNC(=O)c1nc(-c2cccc(C(F)(F)F)c2)sc1C(C)C [TCMDC-133788]  3.705%
28. COc1cc2nc(NCCCOC(C)C)n3nc(-c4ccccc4)nc3c2cc1OC [TCMDC-124450]  5.714%
29. COc1cccc(OC)c1OCCCON1C(N)=NC(N)=NC1(C)C [TCMDC-131731]  5.866%
30. CCOc1cc(C(=O)N[C@@H](Cc2ccccc2)[C@H](O)CNCc2cc(OC)cc(OC)c2)cc(N2CCCS2(=O)=O)c1 [TCMDC-134573]  6.074%
31. O=C(NCCN1CCCCC1)c1ccc(CNC(=O)c2ccc(O)c(-c3cccc(C(F)(F)F)c3)c2)cc1 [TCMDC-140817]  7.187%
32. CC(O)C1CCCCN1C(=O)c1cccc(-c2cccc(-c3nc4ccccc4[nH]3)c2)c1 (stereo not shown) [TCMDC-132313]  8.745%
33. CS(=O)(=O)CCNCc1cccc(-c2cc3c(Nc4ccc(OCc5ccccc5)cc4)ncnc3cn2)c1 [TCMDC-138240]  8.889%
34. Cc1ccccc1C(O)CNc1ccnc(Nc2cccc(C#N)c2)n1 (stereo not shown) [TCMDC-136566]  9.635%
35. CCC(C(C)C)n1ccc2c3c(N)nc(N)nc3ccc21 (stereo not shown) [TCMDC-137872]  10.31%
36. Cc1cccc2nc(-c3ccc(-c4cccc(C(=O)N5CCCCC5C(C)O)c4)s3)[nH]c12 (stereo not shown) [TCMDC-132331]  10.35%
37. COc1ccc(CNC(=O)NC2CCN(c3ccnc(Nc4ccc(OC)cc4)n3)C2)cc1 (stereo not shown) [TCMDC-133607]  11.17%
38. COc1ccccc1NS(=O)(=O)c1cc(C(=O)Nc2ccc(N3CCOCC3)c(S(=O)(=O)Nc3ccccc3Cl)c2)ccc1Cl [TCMDC-125591]  13%
39. CC(=O)Nc1cccc(C(=O)Nc2cccc(-c3ccc(-c4nc5cc(C(F)(F)F)ccc5[nH]4)s3)c2)c1 [TCMDC-132138]  13.04%
40. O=C(O)c1ccc(OCOCOc2ccc(C(=O)O)c(O)c2)cc1O [TCMDC-131764]  13.72%
41. O=C(Nc1ccc(OC2CCN(Cc3ccc(F)cc3)C2)cc1)c1cccs1 (stereo not shown) [TCMDC-133753]  15.26%
42. c1ccc(CN2CCC(NCc3cccc(-c4cncc5ccccc45)c3)CC2)cc1 [TCMDC-134152]  18.28%
43. CC(O)C1CCCCN1C(=O)c1ccc(-c2cccc(-c3nc4cc(F)ccc4[nH]3)c2)cc1 (stereo not shown) [TCMDC-132333]  18.43%
44. COc1ccc(NC(=O)c2ccc(-c3nc(-c4ccc(Cl)cc4)cs3)cc2)cc1N1CCN(C)CC1 [TCMDC-138685]  18.54%
45. CN(C)CCOc1ccc(NC(=O)Nc2ccnc3c(Br)cccc23)cc1Cl [TCMDC-140325]  18.67%
46. COc1cc(NC(=O)c2cccs2)c(C(=O)NCc2ccc(C)cc2)cc1OC [TCMDC-125007]  20.88%
47. CC(O)C1CCCCN1C(=O)c1cccc(-c2cccc(-c3nc4cc(F)ccc4[nH]3)c2)c1 (stereo not shown) [TCMDC-132339]  25.33%
48. Cc1cc(-c2ccc(NC(=O)N3CCc4cc(Br)c(N5CCN(C)CC5)cc43)cc2)cc(C)n1 [TCMDC-139279]  26.15%
49. COCCOc1ccc(Nc2nccc(-c3c(-c4cccc(NC(=O)c5c(F)cccc5F)c4)nn4ccccc34)n2)cc1F [TCMDC-135995]  27.09%
50. COc1ccc(CN2CCN(CCOC(c3ccccc3)c3ccc(Cl)cc3)CC2)c(O)c1 (stereo not shown) [TCMDC-135692]  28.74%
51. Clc1ccc(CNc2ccnc(NCc3ccc4c(c3)OCCCO4)n2)c(Cl)c1 [TCMDC-135116]  30.31%
52. Cn1cnc2c(Nc3ccncc3)nc(-c3ccc4c(c3)OCO4)nc21 [TCMDC-141274]  36.93%
53. CCCN1CCC=C(c2cccc(Nc3nccc(Nc4cc(OC)ccc4C)n3)c2)C1 [TCMDC-138668]  37.96%
54. O=C(Nc1cccc(-c2ccc(NCCCN3CCCC3)nc2)c1)c1ccccc1 [TCMDC-134145]  39.43%
55. CS(=O)(=O)Cc1ccc(Nc2nccc(-c3c(-c4cccc(NC(=O)c5c(F)cccc5F)c4)nn4ncccc34)n2)cc1 [TCMDC-135681]  52.9%
56. Cc1c(-c2ccc3c(c2)C(NCCCN2CCCCC2)CC3)cnc(N)c1C (stereo not shown) [TCMDC-138320]  53.54%
57. CC(O)C1CCCCN1C(=O)c1ccc(-c2ccc(-c3nc4cc(F)ccc4[nH]3)cc2)cc1 (stereo not shown) [TCMDC-132338]  65.53%
58. Cc1ccccc1Cn1ccc2c3c(N)nc(N)nc3ccc21 [TCMDC-137812]  70.17%
59. Cc1c(-c2cccc(C(C)(C)NC3CCN(Cc4ccccc4)CC3)c2)cnc(N)c1C [TCMDC-138300]  70.88%
60. NC1CCN(CCNCc2cccc(-c3ccc(-c4nc5ccc(F)cc5[nH]4)cc3)c2)C1 (stereo not shown) [TCMDC-133857]  75.97%
61. Cc1c(-c2cccc(C(C)(C)NCCCN3CCCCC3)c2)cnc(N)c1C [TCMDC-138284]  76.27%
62. O=C(c1ccc(-c2cccc(-c3nc4cc(F)ccc4[nH]3)c2)cc1)N1CCCCC1CN1CCC(O)C1 (stereo not shown) [TCMDC-132344]  80.27%
63. CCS(=O)(=O)c1ccc(OC)c(Nc2nccc(-c3c(-c4cccc(NC(=O)c5c(F)cccc5F)c4)nn4ncccc34)n2)c1 [TCMDC-135682]  81.78%
64. CCN(CC(C)O)C(=O)c1ccc(-c2cccc(-c3nc4cccc(C)c4[nH]3)c2)cc1 (stereo not shown) [TCMDC-132502]  84.23%
65. Nc1nc(N)c2c(ccc3c2ccn3Cc2cccc3ccccc23)n1 [TCMDC-137996]  88.02%
66. Cc1cccc2nc(-c3cccc(-c4ccc(C(=O)N5CCCCC5C(C)O)cc4)c3)[nH]c12 (stereo not shown) [TCMDC-132336]  92.31%
67. CCN(CC)CCCOc1ccc(Nc2nccc(-c3c(-c4cccc(NC(=O)c5c(F)cccc5F)c4)nn4ccccc34)n2)cc1F [TCMDC-135920]  94.91%
68. NC1CCN(CCNCc2cccc(-c3ccc(-c4nc5ccc(C(F)(F)F)cc5[nH]4)cc3)c2)C1 (stereo not shown) [TCMDC-133841]  98.1%
69. OCC(c1ccccc1)n1c(COc2ccc(Cl)cc2)nc2c(OCCCN3CCCCC3)cccc21 (stereo not shown) [TCMDC-138596]  103.2%
70. COc1cc2nc(N3CCC(CNC(=O)c4ccc(-c5ccc(-c6noc(C)n6)cc5C)cc4)CC3)nc(N)c2cc1OC [TCMDC-138155]  105.9%
71. CC(Cc1ccc(NC(=O)c2ccc(CNCCc3ccccc3)cc2)cc1)NCCc1cccc(Cl)c1 (stereo not shown) [TCMDC-139867]  108.4%
72. COc1cc2nc(N3CCC(CNC(=O)c4ccc(-c5ccc(-c6noc(C)n6)cc5)cc4)CC3)nc(N)c2cc1OC [TCMDC-138754]  115%
73. CC(Cc1ccc(NC(=O)c2ccc(CNCCCCc3ccccc3)cc2)cc1)NCCc1cccc(Cl)c1 (stereo not shown) [TCMDC-139866]  129.2%

Source: article PMC4552634, “A New Set of Chemical Starting Points with Plasmodium falciparum Transmission-Blocking Potential for Antimalarial Drug Discovery” (PLoS ONE, 2015)
